Reference: PubChem BioAssay AID1159580 (chemical genetic matrix, 2015)
The whole screen tested about 5,500 compounds, of which about 2,000 (36%) were called active. About 18% were inconclusive and are not listed. Rule as the data show it: active = normalized growth mostly below about 0.91 (no sharp cut-off); inconclusive = no clear call, values can overlap the other calls; inactive = mostly above about 0.92. The list shows a part of the results.

Assay: chemical genetic growth profiling, strain panel (AID 1159580);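 also: tested at 20 µM; growth read once vehicle control cultures reached saturation at 30 °C; 1 = growth at the plate median or of vehicle wells; lower values mean less growth of the strain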
Settings: growth OD

Measured: normalized growth

NS(=O)(=O)c1cc2c(cc1Cl)NC(C(Cl)Cl)NS2(=O)=O (stereo not drawn)
inactive: S. cerevisiae deletion strains, locus YKL009W, strain mrt4, active compounds read low 1.02 | S. cerevisiae deletion strains, locus YKL068W, active compounds read low 1 | S. cerevisiae deletion strains, locus YKL085W, strain MDH1 (second series), active compounds read low 1.01 | S. cerevisiae deletion strains, locus YKL085W, strain MDH1, active compounds read low 1.01 | S. cerevisiae deletion strains, locus YKL160W, strain elf1, active compounds read low 1 | S. cerevisiae deletion strains, locus YKL190W, strain CNB1, active compounds read low 1.02 | S. cerevisiae deletion strains, locus YKR001C, strain vps1, active compounds read low 1.03 | S. cerevisiae deletion strains, locus YKR026C, strain gcn3, active compounds read low 0.99 | S. cerevisiae deletion strains, locus YKR091W, strain srl3, active compounds read low 0.97 | S. cerevisiae deletion strains, locus YLL001W, strain dnm1, active compounds read low 1.01 | S. cerevisiae deletion strains, locus YLL026W, active compounds read low 0.991 | S. cerevisiae deletion strains, locus YLL041C, strain sdh2, active compounds read low 0.988 | S. cerevisiae deletion strains, locus YLR027C, strain aat2, active compounds read low 0.985 | S. cerevisiae deletion strains, locus YLR039C, strain RIC1, active compounds read low 1.06 | S. cerevisiae deletion strains, locus YLR058C, strain SHM2, active compounds read low 1.02 | S. cerevisiae deletion strains, locus YLR102C, strain apc9, active compounds read low 1.01 | S. cerevisiae deletion strains, locus YLR113W, strain HOG1, active compounds read low 0.996 | S. cerevisiae deletion strains, locus YLR221C, strain rsa3, active compounds read low 0.949 | S. cerevisiae deletion strains, locus YLR258W, strain gsy2, active compounds read low 0.977 | S. cerevisiae deletion strains, locus YLR262C, strain YPT6 (second series), active compounds read low 0.999 | S. cerevisiae deletion strains, locus YLR262C, strain YPT6, active compounds read low 1.05 | S. cerevisiae deletion strains, locus YLR268W, strain sec22, active compounds read low 1.04 | S. cerevisiae deletion strains, locus YLR320W, strain mms22, active compounds read low 0.972 | S. cerevisiae deletion strains, locus YLR330W, strain CHS5, active compounds read low 1 | S. cerevisiae deletion strains, locus YLR342W, strain FKS1 (second series), active compounds read low 1.02 | S. cerevisiae deletion strains, locus YLR342W, strain FKS1, active compounds read low 0.993 | S. cerevisiae deletion strains, locus YLR357W, strain rsc2, active compounds read low 0.956 | S. cerevisiae deletion strains, locus YLR370C, strain arc18, active compounds read low 0.985 | S. cerevisiae deletion strains, locus YLR371W, strain rom2, active compounds read low 1.02 | S. cerevisiae deletion strains, locus YLR384C, strain iki3, active compounds read low 0.973 | S. cerevisiae deletion strains, locus YLR418C, strain cdc73, active compounds read low 1.05 | S. cerevisiae deletion strains, locus YML016C, strain PPZ1, active compounds read low 1 | S. cerevisiae deletion strains, locus YML032C, strain rad52, active compounds read low 1.02 | S. cerevisiae deletion strains, locus YML120C, strain ndi1, active compounds read low 0.986 | S. cerevisiae deletion strains, locus YML124C, strain tub3, active compounds read low 1.02 | S. cerevisiae deletion strains, locus YMR058W, strain fet3, active compounds read low 0.982 | S. cerevisiae deletion strains, locus YMR078C, strain ctf18, active compounds read low 1.02 | S. cerevisiae deletion strains, locus YMR125W, strain sto1, active compounds read low 0.966 | S. cerevisiae deletion strains, locus YMR129W, active compounds read low 0.97 | S. cerevisiae deletion strains, locus YMR205C, strain PFK2, active compounds read low 0.994 | S. cerevisiae deletion strains, locus YMR223W, strain ubp8, active compounds read low 1.01 | S. cerevisiae deletion strains, locus YMR231W, strain pep5, active compounds read low 0.971 | S. cerevisiae deletion strains, locus YMR263W, strain SAP30, active compounds read low 1.01 | S. cerevisiae deletion strains, locus YMR307W, strain GAS1, active compounds read low 1 | S. cerevisiae deletion strains, locus YNL067W, strain RPL9B, active compounds read low 1.01 | S. cerevisiae deletion strains, locus YNL071W, strain lat1, active compounds read low 0.981 | S. cerevisiae deletion strains, locus YNL183C, strain NPR1, active compounds read low 0.943 | S. cerevisiae deletion strains, locus YNL209W, strain ssb2, active compounds read low 0.997 | S. cerevisiae deletion strains, locus YNL233W, strain BNI4, active compounds read low 1.01 | S. cerevisiae deletion strains, locus YNL248C, strain rpa49, active compounds read low 0.935 | S. cerevisiae deletion strains, locus YNL250W, strain rad50, active compounds read low 1.02 | S. cerevisiae deletion strains, locus YNL271C, strain bni1, active compounds read low 1.01 | S. cerevisiae deletion strains, locus YNL298W, strain CLA4, active compounds read low 1.01 | S. cerevisiae deletion strains, locus YNL307C, strain MCK1, active compounds read low 1.03 | S. cerevisiae deletion strains, locus YNL322C, strain KRE1 (second series), active compounds read low 0.968 | S. cerevisiae deletion strains, locus YNR049C, strain mso1, active compounds read low 0.971 | S. cerevisiae deletion strains, locus YNR052C, strain pop2, active compounds read low 1.01 | S. cerevisiae deletion strains, locus YOL006C, strain TOP1, active compounds read low 1.02 | S. cerevisiae deletion strains, locus YOL012C, strain htz1 0.822 | S. cerevisiae deletion strains, locus YOL147C, strain pex11, active compounds read low 1.01 | S. cerevisiae deletion strains, locus YOR001W, strain rrp6, active compounds read low 0.978 | S. cerevisiae deletion strains, locus YOR061W, strain CKA2, active compounds read low 1 | S. cerevisiae deletion strains, locus YOR069W, strain VPS5, active compounds read low 1.01 | S. cerevisiae deletion strains, locus YOR070C, strain gyp1, active compounds read low 0.983 | S. cerevisiae deletion strains, locus YOR080W, strain dia2, active compounds read low 0.984 | S. cerevisiae deletion strains, locus YOR083W, strain WHI5, active compounds read low 0.982 | S. cerevisiae deletion strains, locus YOR106W, strain vam3, active compounds read low 1.01 | S. cerevisiae deletion strains, locus YOR136W, strain idh2, active compounds read low 1.01 | S. cerevisiae deletion strains, locus YOR144C, strain elg1, active compounds read low 1 | S. cerevisiae deletion strains, locus YOR184W, strain ser1, active compounds read low 1.02 | S. cerevisiae deletion strains, locus YOR231W, strain MKK1, active compounds read low 0.98 | S. cerevisiae deletion strains, locus YOR265W, strain rbl2, active compounds read low 0.981 | S. cerevisiae deletion strains, locus YOR270C, strain vph1, active compounds read low 0.967 | S. cerevisiae deletion strains, locus YOR290C, strain snf2, active compounds read low 0.945 | S. cerevisiae deletion strains, locus YOR316C, strain cot1, active compounds read low 1.01 | S. cerevisiae deletion strains, locus YPL051W, strain arl3, active compounds read low 0.991 | S. cerevisiae deletion strains, locus YPL055C, strain LGE1, active compounds read low 1.02 | S. cerevisiae deletion strains, locus YPL078C, strain atp4, active compounds read low 1 | S. cerevisiae deletion strains, locus YPL106C, strain sse1, active compounds read low 0.96 | S. cerevisiae deletion strains, locus YPL240C, strain hsp82, active compounds read low 0.983 | S. cerevisiae deletion strains, locus YPL241C, strain CIN2, active compounds read low 1.01 | S. cerevisiae deletion strains, locus YPL256C, strain CLN2, active compounds read low 0.969 | S. cerevisiae deletion strains, locus YPR119W, strain clb2, active compounds read low 1 | S. cerevisiae deletion strains, locus YPR141C, strain kar3, active compounds read low 1.02 | S. cerevisiae deletion strains, locus YPR163C, strain tif3, active compounds read low 1.02 | S. cerevisiae deletion strains, locus YPR167C, strain met16, active compounds read low 1.01 | S. cerevisiae deletion strains, strain wtn01, active compounds read low 1.03 | S. cerevisiae strains, strain wild type, active compounds read low 1
